Assay [1] can be described thus: stimulators of nuclear beta-catenin in C2C12, primary screen, imaging, WNT3A-conditioned medium, mouse C2C12, NPC library (AID 1117326; in the data active means nuclear beta-catenin stimulation mostly above about 4.2%, no sharp cut-off; inactive means mostly below about 10%). Particulars: stronger effect = higher value.
Assay [2] can be described thus: stimulators of insulin release from INS-1E, primary screen, cell-based, 5 mM glucose, NPC library (AID 1117329;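 active means compound raises insulin release from rat beta cells at 5 mM glucose, no numeric limit stated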). Particulars: rat INS-1E insulin secretion, at 10 µM, stronger effect = higher value.
Assay [3] can be described thus: growth inhibition of GSK3B-pretreated HCT116 cells – cell-based, CellTiter-Glo, 0.2 to 20 µM (AID 1117336;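 active means compounds lowering colon cancer cell viability after pretreatment blocking the GSK3B kinase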). Particulars: HCT116 viability after GSK3B inhibitor, at 20 µM, stronger effect = higher value. Background: ATP-based viability assays read luminescence as a measure of living cells.
Assay [4] in a line: inhibition of endothelial tube formation, primary screen, imaging, VEGF stimulated, CD31 staining, tube area, NPC library (AID 1117340;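 active means compound that reduces growth-factor-driven endothelial tube area in a mixed cell culture, no cutoff stated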). The settings on record: VEGF-stimulated ADSC/ECFC co-culture, at 10 µM, stronger effect = higher value.
Assay [5] can be described thus: glucagon-like peptide 1 release enhancers, primary assay, NCI-H716 cell line, NPC library (AID 1117341;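 active means compound raises GLP1 secretion from the human gut endocrine cells, with no numeric limit stated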). Particulars: NCI-H716 cells, at 10 µM, stronger effect = higher value.
A short description of assay [6]: HCT116 colon cancer cell growth inhibition, primary screen, CellTiter-Glo luminescence, NPC library (AID 1117342;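 active means compounds that lower survival of HCT116 colon cancer cells in the luminescence readout, no numeric limit stated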). Particulars: at 20 µM (top of the series).
Assay [7] is described as follows: CellTiter-Glo luminescent readout of SW480 viability loss, NPC library primary (AID 1117343;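 active means compounds that lower viability of the colon cancer cells in the luminescence readout, with no numeric limit stated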). Particulars: CellTiter-Glo luminescence; at 20 µM (top of the series).
Assay [8] is described as follows: decreased DLD-1 cellular survival, CellTiter-Glo luminescent readout, NPC compound collection, primary HTS (AID 1117346;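 active means compounds that lower survival of DLD-1 colon cancer cells in the luminescence readout, no cutoff given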). Particulars: DLD-1 viability, CellTiter-Glo luminescence; at 20 µM (top of the series).
Assay [9] deals with 6-phosphogluconate dehydrogenase, decarboxylating (Homo sapiens) (UniProt P52209). The experiment in a line: 6PGD enzyme inhibitors, primary screen, biochemical, human, recombinant enzyme, NADPH absorbance (AID 1159550;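 active means at least 20% inhibition of 6-phosphogluconate dehydrogenase activity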). The settings on record: recombinant 6PGD, NADPH absorbance 341 nm; at 10 µM; stronger effect = higher value.
Assay [10] in a line: differential killing of epithelial or mesenchymal cells, primary screen, imaging, PC-3E GFP, TEM4-18 mCherry, co-culture (AID 1345086;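 active means compounds killing one labelled cell type while sparing the other, by normalised counts and ratio limits, not self-fluorescent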;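 on all read-outs here: cells exposed to compound for 72 h before imaging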;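 on red/green cell ratio (normalised): normalised mesenchymal count divided by normalised epithelial count so high means epithelial killing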). Particulars: imaging cell counts, at 1 µM; for red/green cell ratio (normalised): actives lie on both sides, counts scaled to control wells, 1 = unselective.
A short description of assay [11]: survival rescue of mitochondrial mutant cells in low glucose, primary screen, MELAS cybrids, Rieske KO mouse fibroblasts, CellTiter-Glo (AID 1508586;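 active means mean z-score across replicates of 1.96 or higher in either the MELAS or the Rieske mutant cell line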;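 further: z relative to plate mean and SD of compound and empty wells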).
For assay [12], the target named is NAD(+) hydrolase SARM1 (Homo sapiens) (UniProt Q6SZW1). Kind of assay: SARM1 TIR NADase inhibitors, cell lysate, NAD-Glo luminescence (AID 1508614;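 active means compound whose remaining NAD level is above about 45 nM, limit read from the data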). The settings on record: SAM-TIR HEK293T lysate NADase, at 1 µM, stronger effect = higher value.
For assay [13], the target named is Mitogen-activated protein kinase 7 (Homo sapiens) (UniProt Q13164). Kind of assay: ERK5 transactivation activators in reporter cells, primary screen, cell-based, HTS (AID 1508626;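 active means luciferase signal above three times the same-plate solvent-only control wells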;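 further: luciferase driven by Gal4-ERK5 fusion binding five Gal4 sites before minimal TATA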). The settings on record: HeLa Gal4-ERK5 transactivation, 18 h, at 5 µM, stronger effect = higher value.
Assay [14] has as its system F380Y. Kind of assay: modulators of BK channel variants, profiling panel, selectivity assay, cell-based, U2OS BacMam, thallium flux, beta subunits (AID 1259406).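 Further: initial slope of Thallos dye fluorescence rise after thallium is added; log ratio against the mean of 0.3% DMSO vehicle wells on the same plate.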 Particulars: at 30 µM.
Assay [15] has as its system F380Y/beta2Delta. Described as above. Particulars: at 30 µM.
The target of assay [16] is Calcium-activated potassium channel subunit alpha-1 (Homo sapiens) + Leucine-rich repeat-containing protein 26 (Homo sapiens) (UniProt Q12791+Q2I0M4). The description is as above. Particulars: F380Y/Slo1WT/gamma1, at 30 µM.
Assay [17] has as its system R275C. The description is as above. The settings on record: at 30 µM.
Assay [18] has as its system R275C/beta1. The description is as above. Particulars: at 30 µM.
Assay [19] deals with R275C/beta2Delta. Described as above. Particulars: at 30 µM.
A short description of assay [20]: sensitizers of A549 cells to miR-34 induction, primary screen, imaging, A549 dox-inducible miR-34, nuclei and caspase counts (AID 1347080;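 active means compounds whose cell count with miR-34 switched on is under 0.7 times the count with it off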). The settings on record: A549 miR-34 inducible, Hoechst nuclei count, 48 h.
Where [21] appears, read: measured here: epithelial PC-3E GFP cell survival.
Where [22] appears, read: measured here: mesenchymal TEM4-18 mCherry cell survival.
Where [23] appears, read: MELAS cybrid survival, CellTiter-Glo 48 h, stronger effect = higher value.
Setting [24] is: Rieske KO mouse fibroblast survival, CellTiter-Glo 72 h.

Several values for one entry are separate records, joined by “and”; a condition that tells them apart may be missing. Identical values can stand only once. Activity calls are given as the source filed them.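 How the source made its calls, unless noted: active means thallium flux through the channel raised or lowered by more than 3 SD from vehicle-only wells, actives on both sides; inactive means the rest.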

Calcium-activated potassium channel subunit alpha-1 (Homo sapiens) + Leucine-rich repeat-containing protein 26 (Homo sapiens), sequence (Q2I0M4 whole entry, looked up, one chain of several): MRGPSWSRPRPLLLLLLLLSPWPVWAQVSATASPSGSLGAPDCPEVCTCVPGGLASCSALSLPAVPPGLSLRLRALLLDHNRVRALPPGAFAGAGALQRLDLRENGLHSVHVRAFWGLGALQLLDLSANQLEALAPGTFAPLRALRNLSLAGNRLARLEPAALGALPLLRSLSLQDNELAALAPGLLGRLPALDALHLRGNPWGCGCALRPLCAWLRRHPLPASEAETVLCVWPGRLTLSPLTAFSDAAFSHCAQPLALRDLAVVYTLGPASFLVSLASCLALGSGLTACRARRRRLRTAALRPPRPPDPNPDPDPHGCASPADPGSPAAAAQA
6-phosphogluconate dehydrogenase, decarboxylating (Homo sapiens), sequence (P52209 whole entry, looked up): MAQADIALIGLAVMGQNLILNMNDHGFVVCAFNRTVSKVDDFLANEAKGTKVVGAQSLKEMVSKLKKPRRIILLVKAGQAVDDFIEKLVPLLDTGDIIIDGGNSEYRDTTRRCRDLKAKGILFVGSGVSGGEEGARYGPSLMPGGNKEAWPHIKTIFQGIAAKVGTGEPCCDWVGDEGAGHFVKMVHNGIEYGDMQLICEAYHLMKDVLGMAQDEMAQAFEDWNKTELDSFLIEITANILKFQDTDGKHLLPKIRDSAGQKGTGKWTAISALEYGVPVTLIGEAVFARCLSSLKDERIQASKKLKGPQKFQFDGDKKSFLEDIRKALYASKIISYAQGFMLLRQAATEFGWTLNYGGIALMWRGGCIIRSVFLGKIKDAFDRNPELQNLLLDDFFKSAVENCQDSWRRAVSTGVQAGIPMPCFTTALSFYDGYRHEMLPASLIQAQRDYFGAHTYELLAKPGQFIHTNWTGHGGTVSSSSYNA
Mitogen-activated protein kinase 7 (Homo sapiens), sequence (Q13164 whole entry, looked up, the tested form may be a part): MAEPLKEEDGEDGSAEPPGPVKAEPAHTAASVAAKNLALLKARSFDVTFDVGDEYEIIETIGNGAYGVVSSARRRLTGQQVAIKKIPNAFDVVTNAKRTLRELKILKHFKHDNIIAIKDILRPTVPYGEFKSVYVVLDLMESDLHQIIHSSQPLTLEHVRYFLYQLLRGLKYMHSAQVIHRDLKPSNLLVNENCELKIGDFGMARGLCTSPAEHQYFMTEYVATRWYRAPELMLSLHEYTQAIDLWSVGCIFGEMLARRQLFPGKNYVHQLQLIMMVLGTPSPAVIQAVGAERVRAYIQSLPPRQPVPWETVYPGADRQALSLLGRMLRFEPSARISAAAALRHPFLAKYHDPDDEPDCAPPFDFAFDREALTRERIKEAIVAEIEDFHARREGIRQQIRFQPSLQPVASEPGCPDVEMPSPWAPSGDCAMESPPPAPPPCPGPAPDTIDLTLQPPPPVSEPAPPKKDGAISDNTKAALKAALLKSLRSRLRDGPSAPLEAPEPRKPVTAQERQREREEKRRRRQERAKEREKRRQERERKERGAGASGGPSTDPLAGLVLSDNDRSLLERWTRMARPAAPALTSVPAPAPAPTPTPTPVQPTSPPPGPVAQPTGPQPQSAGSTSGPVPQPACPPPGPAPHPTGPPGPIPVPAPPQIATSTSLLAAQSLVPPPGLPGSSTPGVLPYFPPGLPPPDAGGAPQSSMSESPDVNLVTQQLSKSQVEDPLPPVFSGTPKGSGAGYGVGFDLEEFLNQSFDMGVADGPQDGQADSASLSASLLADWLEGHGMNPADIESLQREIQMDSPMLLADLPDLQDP
NAD(+) hydrolase SARM1 (Homo sapiens), sequence (Q6SZW1 whole entry, looked up, the tested form may be a part): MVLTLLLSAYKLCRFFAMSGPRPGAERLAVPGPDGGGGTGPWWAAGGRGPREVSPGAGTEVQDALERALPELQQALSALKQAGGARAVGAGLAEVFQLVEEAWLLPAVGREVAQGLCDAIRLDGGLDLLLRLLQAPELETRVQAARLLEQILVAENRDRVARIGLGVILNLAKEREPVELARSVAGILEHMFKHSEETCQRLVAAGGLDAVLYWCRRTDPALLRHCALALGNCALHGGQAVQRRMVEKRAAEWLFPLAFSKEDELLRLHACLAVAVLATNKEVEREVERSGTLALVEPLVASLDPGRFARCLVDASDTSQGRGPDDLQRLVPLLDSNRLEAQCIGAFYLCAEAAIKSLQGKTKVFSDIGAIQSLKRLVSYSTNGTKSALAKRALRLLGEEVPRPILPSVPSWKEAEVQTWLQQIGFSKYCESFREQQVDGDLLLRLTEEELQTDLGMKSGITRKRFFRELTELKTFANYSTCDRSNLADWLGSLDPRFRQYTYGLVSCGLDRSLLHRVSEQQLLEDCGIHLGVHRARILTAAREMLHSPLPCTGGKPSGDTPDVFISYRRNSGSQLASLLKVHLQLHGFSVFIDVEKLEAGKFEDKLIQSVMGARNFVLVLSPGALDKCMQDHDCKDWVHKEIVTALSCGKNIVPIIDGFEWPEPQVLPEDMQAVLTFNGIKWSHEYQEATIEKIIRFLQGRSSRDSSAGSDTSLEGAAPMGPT

On to `OCCN1CCN(CCCN2c3ccccc3Sc3ccc(C(F)(F)F)cc32)CC1`, for which the nuclear beta-catenin stimulation in [1] (at 10 µM) was 39.2% (inactive); in assay [1] (stimulation, at 2 µM) it was 6.3%. Besides, the insulin secretion stimulation in assay [2] was 8.85% (inactive). Besides, in assay [3], the viability decrease is 118% (active). The tube area decrease in assay [4] is 98.9% (active). The GLP1 secretion stimulation in [5] is 15.4% (inactive). The inhibition of viability in [6] is 124% (active). Further, the figures for the viability decrease (inhibition) in assay [7] and in [8] were 157% (active) and 101% (active), respectively. Also, the inhibition in [9] is 10.2% (inactive). For the same molecule, the red/green cell ratio (normalised) in [10] was 1.23 (inactive). Besides, the normalised cell number is 0.78 in assay [10] (setting [21]) and 0.95 in assay [10] (setting [22]). Also, the z-score is -1.28 (inactive) and 0.571 (inactive) in [11] (setting [23]); -0.139 and 0.376 in assay [11] (setting [24]). Further, in [12], the remaining NAD was 10 nM (inactive). Also, in [13], the luciferase signal is 28 AU (inactive). The log fold change Tl+ flux in assay [14] was 0.235 (active); in assay [15] it was 0.167 (active); in assay [16], 0.0357 (inactive); in assay [17] it was -0.11 (inactive); in assay [18], 0.409 (active); in assay [19] it was 0.0662 (inactive).

Consider `CN[C@H]1CC[C@@H](c2ccc(Cl)c(Cl)c2)c2ccccc21`, for which the nuclear beta-catenin stimulation is 6.5% (inactive) in assay [1] (at 10 µM) and -1.4% in [1] (stimulation, at 2 µM). Also, in assay [2], the insulin secretion stimulation was 11.8% (inactive). The viability decrease in assay [3] was 98.7% (active). In addition, the tube area decrease in [4] is 67.1% (active). Moreover, the GLP1 secretion stimulation in [5] was 7.5% (inactive). The inhibition of viability in [6] was 99.1% (active). The results for the viability decrease (inhibition) in [7] and in [8] were 120% (active) and 98% (active), respectively. For the same molecule, the inhibition in [9] is -2.43% (inactive). In [10], the red/green cell ratio (normalised) is 1.12 (inactive). The normalised cell number in assay [10] (setting [21]) was 0.93; in assay [10] (setting [22]), 1.05. In addition, the z-score is -0.257 (inactive) in assay [11] (setting [23]) and 0.309 in [11] (setting [24]). Besides, the luciferase signal in [13] was 48 AU (inactive). Moreover, the log fold change Tl+ flux in assay [14] is 0.286 (active) and 0.195 (active); in [15], 0.62 (active) and 0.894 (active); in [16], 0.123 (active) and 0.169 (active); in assay [17], -0.288 (active) and -0.259 (active); in [18], 0.549 (active) and 0.546 (active); in assay [19] it was -0.0453 (inactive) and -0.0183 (inactive).

With `CN1CCCC(n2nc(Cc3ccc(Cl)cc3)c3ccccc3c2=O)CC1` (configuration not stated), the nuclear beta-catenin stimulation is 1.5% (inactive) in assay [1] (at 10 µM) and 1.7% in assay [1] (stimulation, at 2 µM). The insulin secretion stimulation in [2] was 5.8% (inactive). Moreover, the viability decrease in assay [3] is -40.4% (inactive). For the same molecule, the tube area decrease in assay [4] was 21.5% (inactive). For the same molecule, in assay [5], the GLP1 secretion stimulation is 5.5% (inactive). The inhibition of viability in assay [6] is 64.8% (active). The viability decrease (inhibition) in assay [7] is -0.2% (inactive); in assay [8], 37.8% (inactive). Besides, the inhibition in assay [9] was 6.29% (inactive). Besides, the red/green cell ratio (normalised) in [10] is 0.89 (inactive). The normalised cell number in assay [10] (setting [21]) turned out to be 1.16; in assay [10] (setting [22]), 1.03. The fold change in assay [20] (stronger effect = lower value, cell number ratio, induced over uninduced) is 0.849 (inactive) and 0.93 (inactive) and 0.906 (inactive); in assay [20] (measured here: relative caspase fold change +Dox/-Dox), 1.32 and 0.694 and 6.18. In addition, the cell count is 5140 and 8770 and 9440 in assay [20] (measured here: total cells with miR-34 induction, stronger effect = lower value); 6060 and 9430 and 10400 in assay [20] (measured here: total cells without miR-34 induction). Further, the z-score in assay [11] (setting [23]) was -0.451 (inactive) and -0.0693 (inactive); in [11] (setting [24]), 0.19 and 0.396. The remaining NAD in assay [12] was 10 nM (inactive). In addition, the luciferase signal in assay [13] is 88 AU (inactive). Further, the log fold change Tl+ flux in [14] was 0.248 (active); in assay [15], 0.144 (active); in assay [16] it was 0.0633 (inactive); in assay [17], -0.0931 (inactive); in assay [18] it was 0.101 (active); in assay [19] it was -0.0285 (inactive).

As usually defined, the inhibition is the relative decrease from the control value, in per cent.

The values above are taken from PubChem BioAssay.
